Measured values taken from PubChem BioAssay (Tox21).
Several values for one entry are separate records, joined by “and”; a condition that tells them apart may be missing. Equal entries are not always repeated. Results filed as inconclusive are left out. Unmarked numbers belong to inactive results. Activity calls are given as the source filed them. Calls come from the whole dose curve; as a rule, active = well fitted curve in the direction sought with a large enough effect in the repeat runs; inconclusive = weak or mixed curves; inactive = no such curve, though single readings can be large; an effect the other way counts as inactive or inconclusive.

Columns and labels:
[1] = target: Nuclear receptor subfamily 1 group I member 2 (Rattus norvegicus) (UniProt Q9R1A7); test: Rat pregnane X receptor (rPXR) activation by small molecules, qHTS assay (AID 1346983); conditions: rPXR luciferase reporter cells, One-Glo luminescence, 24 h; max activation: active compounds read high; note: nearly all actives have a fitted effect of over 20% in size
Sequence of Nuclear receptor subfamily 1 group I member 2 (Rattus norvegicus) (Q9R1A7 whole entry, looked up): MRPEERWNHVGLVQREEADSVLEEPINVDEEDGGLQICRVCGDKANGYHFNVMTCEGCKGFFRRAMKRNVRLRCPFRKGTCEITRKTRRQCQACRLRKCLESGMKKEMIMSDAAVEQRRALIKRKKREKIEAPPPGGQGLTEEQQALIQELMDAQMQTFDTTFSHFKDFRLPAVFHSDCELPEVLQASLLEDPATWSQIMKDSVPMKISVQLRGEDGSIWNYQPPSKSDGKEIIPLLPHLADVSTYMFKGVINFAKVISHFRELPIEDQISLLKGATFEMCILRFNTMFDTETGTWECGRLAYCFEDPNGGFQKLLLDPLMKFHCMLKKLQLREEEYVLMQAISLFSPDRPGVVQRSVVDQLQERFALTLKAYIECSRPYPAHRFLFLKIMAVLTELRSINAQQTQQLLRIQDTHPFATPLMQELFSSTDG
In short: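 Cell-based rPXR activation assay: rPXR cells, 2,000 per well, rested 5hr at 37 C, then exposed to compounds in DMSO for 24 hr at 37 C. Luciferase activity read by One-Glo luminescence after 30 min at room temperature.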

[2] = target: Nuclear receptor subfamily 1 group I member 2 (Homo sapiens) (UniProt O75469); test: CYP3A4 induction through human pregnane X receptor (PXR) by small molecules, qHTS assay (AID 1346984); conditions: DPX-2 HepG2 PXR, CYP3A4-luciferin luminescence, 24 h; series mostly up to 46.1 µM; note: nearly all actives have a fitted effect of over 40% in size; note: potency is the fitted concentration of half-maximal effect
In short: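 Induction measured in HepG2-based DPX-2 cells co-expressing human PXR and a CYP3A4 promoter-driven luciferase. After a 24-hour compound exposure, cells received CYP3A4 luciferin substrate at 3uM final for 3 hours, and light output was then recorded.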

[3] = target: Nuclear receptor subfamily 1 group I member 2 (Homo sapiens) (UniProt O75469); test: Human pregnane X receptor (PXR) activation by small molecules, qHTS assay (AID 1346985); conditions: DPX-2 HepG2 CYP3A4-luciferase, 24 h; series mostly up to 38.3 µM; note: nearly all actives have a fitted effect of over 40% in size
In short: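 DPX-2 cells (HepG2 co-transfected with a PXR response element and a CYP3A4-promoter luciferase construct) were seeded at 2,000 per well, rested 5 hr at 37C, then exposed to DMSO-dissolved compounds for 24 hr. Activation was read as luciferase luminescence.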
% is set by controls: 0 for no effect and ±100 for the full control effect.

SMILES	max activation [1]	Potency [2]	Potency [3]
O.O.O.O.O.O.O.O=S(=O)([O-])[O-].[Co+2]	-2.66%		
CC(C)CCC[C@@H](C)[C@H]1CC[C@H]2[C@@H]3CC[C@@H]4C[C@H](O)CC[C@]4(C)[C@H]3CC[C@]12C	-7.28%	inactive	
CCCCCCCCCC(=O)NO	-0.53%		
NC(=O)C1c2ccccc2CCc2ccccc21	-2.21%	inactive	
O=P(O)(O)OP(=O)(O)OP(=O)(O)O	-6.54%	inactive	
CC1(C)C[C@@H]1C(=O)N/C(=C\CCCCSC[C@H](N)C(=O)O)C(=O)O	-4.56% and -1.17%	inactive	
COc1c(O)cc2c(c1O)[C@@H]1O[C@H](CO)[C@@H](O)[C@H](O)[C@H]1OC2=O	-0.0644%	inactive	inactive
O=c1[nH]c(=O)n([C@H]2C[C@H](O)[C@@H](CO)O2)cc1/C=C/Br	-6.99%	inactive	
O=P(O)(O)CP(=O)(O)O	-0.378%	inactive	inactive
CCCCCCCCCCCC[n+]1ccc2ccccc2c1	-19.3%	inactive	inactive
C[N+](C)(C)CCOP(=O)(O)OP(=O)([O-])OC[C@H]1O[C@@H](n2ccc(N)nc2=O)[C@H](O)[C@@H]1O	-1.05%		
CN1[C@@H](CC(=O)c2ccccc2)CCC[C@H]1C[C@H](O)c1ccccc1	4.75%	inactive	
N[C@@H](Cc1cnc[nH]1)C(=O)O	-4.66%	inactive	
NC(=S)NS(=O)(=O)c1ccc(N)cc1	-1.97%	inactive	
O=C(O)Cc1nn(Cc2ccc(Br)cc2F)c(=O)c2ccccc12	0.657%	inactive	
CCN1\C(=C/C=C/C=C/c2sc3ccccc3[n+]2CC)Sc2ccccc21	-28.2%	inactive	
CCCCCCCCCCCCCC(=O)OCC(COP(=O)([O-])OCC[N+](C)(C)C)OC(=O)CCCCCCCCCCCCC (stereo not given)	-1.21%	inactive	
CCCOC(=O)c1ccccc1O	-4.53%	inactive	
C=C1[C@@H]2CC[C@@H](C2)C1(C)C	-3.65%		
O=C1CC[C@@H](C(=O)N[C@H]2C[C@@H]2c2ccccc2)N1	-3.97%	inactive	
CCCCCCCCCCCCOS(=O)(=O)O	-3.52%		

SMILES	max activation [1]	Potency [2]	Potency [3]
CC(=O)OCC1=C(C(=O)O)N2C(=O)[C@@H](NC(=O)Cc3ccccc3)[C@H]2SC1	-4.93%	inactive	
CCC1OC(=O)C[C@@H](O)[C@H](C)[C@@H](O[C@@H]2O[C@H](C)C[C@H](N(C)C)[C@H]2O)[C@@H](CC=O)C[C@@H](C)C(=O)/C=C/[C@]2(C)OC2C1C (stereo not given in full)	-4.15%	inactive	
CC(=O)OCC(=O)[C@@]1(O)CC[C@H]2[C@@H]3CCC4=CC(=O)CC[C@]4(C)C3=CC[C@@]21C	-1.67%	inactive	
O=C1c2ccccc2CN2C(=O)c3ccccc3CN12	-1.83%		
NCC(O)CC(=O)O (stereo not given)	-2.62%	inactive	
FC(F)(F)C(F)(F)C(F)(F)C(F)(F)C(F)(F)F	-2.03%	inactive	
O=C(O)COc1ccccc1/C=N/NC(=O)c1ccncc1	-3.2%	inactive	
O=C1C2CC3CC1CC(O)(C3)C2	-3.68%	inactive	
CO[C@H](C(=O)[C@@H](O)[C@@H](C)O)C1Cc2cc3cc(O[C@H]4C[C@@H](O[C@H]5C[C@@H](O)[C@H](O)[C@@H](C)O5)[C@@H](O)[C@@H](C)O4)c(C)c(O)c3c(O)c2C(=O)[C@H]1O[C@H]1C[C@@H](O[C@H]2C[C@@H](O[C@H]3C[C@](C)(O)[C@H](O)[C@@H](C)O3)[C@H](O)[C@@H](C)O2)[C@H](O)[C@@H](C)O1 (stereo not given in full)	-17.7%	inactive	
COc1cc(NS(C)(=O)=O)ccc1Nc1c2ccccc2nc2ccccc12	-19%	inactive	
CO/N=C(\C(=O)N[C@@H]1C(=O)N2C(C(=O)O)=C(COC(C)=O)CS[C@H]12)c1csc(N)n1 (stereo in doubt)	-7.73%	inactive	
CCCCCCCCCCCCCCCC(=O)OC[C@H](COP(=O)([O-])OCC[N+](C)(C)C)OC(=O)CCCCCCCCCCCCCCC	0.686%	inactive	inactive
C=C1C(=C/C=C2\CCC[C@]3(C)[C@@H]([C@H](C)CCCC(C)C)CC[C@@H]23)C[C@@H](O)C[C@@H]1O	-2.56%	inactive	
O=C(O)c1ccccc1O	-4.21%		
Cc1onc(-c2c(F)cccc2Cl)c1C(=O)N[C@@H]1C(=O)N2[C@@H]1SC(C)(C)[C@@H]2C(=O)O	-1.83% and -3.33%		
CC(C)(Oc1ccc(C2CCCc3ccccc32)cc1)C(=O)O (stereo not given)	-3.77%		
O=S(=O)(O)O	0.359%		
N=C(N)c1ccc(/C=C/c2ccc(C(=N)N)cc2O)cc1	-1.55%	inactive	
CNCCC=C1c2ccccc2CCc2ccccc21	-3.34%	7.08 µM (active)	
NCCO/C=C/[C@H](N)C(=O)O	-1.97%		
